# Reference: PubChem BioAssay AID1159580 (chemical genetic matrix, 2015)
# Hit rate of the full screen: of about 5,500 compounds, about 2,000 (36%) were called active. Not shown: some 18% with an inconclusive outcome. The list shows a part of the results. Values without a mark were called inactive. No stated cut-off is given here; in the data, active means normalized growth mostly below about 0.91 (no sharp cut-off); inconclusive means no clear call, values can overlap the other calls; inactive means mostly above about 0.92.
# Test: chemical genetic growth profiling, strain panel (AID 1159580);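 further: tested at 20 µM; growth read once vehicle control cultures reached saturation at 30 °C; 1 = growth at the plate median or of vehicle wells; lower values mean less growth of the strain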
# Settings: S. cerevisiae deletion strains, growth OD
# [1] = locus YHR030C, strain SLT2, active compounds read low
# [2] = locus YHR079C, strain IRE1, active compounds read low
# [3] = locus YJL095W, strain BCK1, active compounds read low
# [4] = locus YJR066W, strain TOR1, active compounds read low
# [5] = locus YLR113W, strain HOG1, active compounds read low
# [6] = locus YNL183C, strain NPR1, active compounds read low
# [7] = locus YOR231W, strain MKK1, active compounds read low
# [8] = locus YPL256C, strain CLN2, active compounds read low
smiles,measurement,setting,value
COc1ccc(C2CC(c3ccc(C)cc3C)=NN2C(C)=O)cc1 (centres undefined),normalized growth,"locus YAR019C, strain CDC15, active compounds read low",0.997
same,normalized growth,"locus YBL105C, strain PKC1, active compounds read low",0.993
same,normalized growth,"locus YBR135W, strain CKS1, active compounds read low",0.984
same,normalized growth,"locus YBR136W, strain MEC1, active compounds read low",0.981
same,normalized growth,"locus YBR160W, strain CDC28, active compounds read low",0.995
same,normalized growth,"locus YDL017W, strain CDC7, active compounds read low",0.992
same,normalized growth,"locus YDL028C, strain MPS1, active compounds read low",0.984
same,normalized growth,"locus YDL101C, strain DUN1, active compounds read low",0.987
same,normalized growth,"locus YDL108W, strain KIN28, active compounds read low",0.977
same,normalized growth,"locus YDL132W, strain cdc53, active compounds read low",0.994
same,normalized growth,"locus YDL214C, strain PRR2, active compounds read low",0.872
same,normalized growth,"locus YDR052C, strain DBF4, active compounds read low",0.999
same,normalized growth,"locus YDR054C, strain cdc34, active compounds read low",0.983
same,normalized growth,"locus YDR226W, strain ADK1, active compounds read low",0.985
same,normalized growth,"locus YDR477W, strain SNF1, active compounds read low",0.919
same,normalized growth,"locus YER123W, strain YCK3, active compounds read low",0.85
same,normalized growth,"locus YER133W, strain GLC7, active compounds read low",0.911
same,normalized growth,"locus YFL009W, strain cdc4, active compounds read low",0.984
same,normalized growth,"locus YFL029C, strain CAK1, active compounds read low",0.994
same,normalized growth,"locus YFR003C, strain YPI1, active compounds read low",0.988
same,normalized growth,"locus YFR019W, strain FAB1, active compounds read low",0.937
same,normalized growth,"locus YFR028C, strain CDC14, active compounds read low",0.981
same,normalized growth,"locus YGR040W, strain KSS1, active compounds read low",0.89
same,normalized growth,"locus YGR052W, strain FMP48, active compounds read low",0.971
same,normalized growth,"locus YGR092W, strain DBF2, active compounds read low",0.909
same,normalized growth,[1],1.04
same,normalized growth,[2],0.971
same,normalized growth,"locus YHR082C, strain KSP1, active compounds read low",0.984
same,normalized growth,"locus YHR205W, strain SCH9, active compounds read low",0.931
same,normalized growth,"locus YIL147C, strain SLN1, active compounds read low",0.978
same,normalized growth,[3],0.967
same,normalized growth,"locus YJL128C, strain PBS2, active compounds read low",0.907
same,normalized growth,"locus YJL157C, strain FAR1, active compounds read low",0.889
same,normalized growth,"locus YJR016C, strain ILV3, active compounds read low",0.994
same,normalized growth,"locus YJR066W, strain TOR1 (second series), active compounds read low",0.881
same,normalized growth,[4],0.978
same,normalized growth,"locus YKL048C, strain ELM1, active compounds read low",0.955
same,normalized growth,"locus YKL067W, strain YNK1, active compounds read low",0.908
same,normalized growth,"locus YKL101W, strain HSL1, active compounds read low",0.905
same,normalized growth,"locus YKL193C, strain SDS22, active compounds read low",0.989
same,normalized growth,"locus YKL203C, strain TOR2, active compounds read low",0.981
same,normalized growth,[5],0.868
same,normalized growth,"locus YLR133W, strain CKI1, active compounds read low",0.93
same,normalized growth,"locus YLR403W, strain SFP1, active compounds read low",0.916
same,normalized growth,"locus YML070W, strain DAK1, active compounds read low",0.888
same,normalized growth,"locus YMR001C, strain CDC5, active compounds read low",0.998
same,normalized growth,"locus YMR205C, strain PFK2 (second series), active compounds read low",0.913
same,normalized growth,"locus YMR277W, strain FCP1, active compounds read low",0.986
same,normalized growth,"locus YNL006W, strain LST8, active compounds read low",0.998
same,normalized growth,"locus YNL020C, strain ARK1, active compounds read low",0.914
same,normalized growth,"locus YNL161W, strain CBK1, active compounds read low",0.997
same,normalized growth,[6],0.995
same,normalized growth,"locus YNL207W, strain RIO2, active compounds read low",0.991
same,normalized growth,"locus YNL222W, strain SSU72, active compounds read low",0.991
same,normalized growth,"locus YNL307C, strain MCK1 (second series), active compounds read low",0.931
same,normalized growth,"locus YOL078W, strain AVO1, active compounds read low",0.994
same,normalized growth,"locus YOL136C, strain PFK27, active compounds read low",0.887
same,normalized growth,"locus YOR061W, strain CKA2, active compounds read low",0.881
same,normalized growth,"locus YOR119C, strain RIO1, active compounds read low",0.979
same,normalized growth,[7],0.927
same,normalized growth,"locus YOR329C, strain SCD5, active compounds read low",0.997
same,normalized growth,"locus YPL031C, strain PHO85, active compounds read low",0.917
same,normalized growth,"locus YPL153C, strain RAD53, active compounds read low",0.905
same,normalized growth,"locus YPL204W, strain HRR25, active compounds read low",0.922
same,normalized growth,"locus YPL209C, strain IPL1, active compounds read low",0.998
same,normalized growth,[8],0.975
same,normalized growth,"locus YPR025C, strain CCL1, active compounds read low",0.992
same,normalized growth,"locus YPR106W, strain ISR1, active compounds read low",0.979
same,normalized growth,"locus YPR111W, strain DBF20, active compounds read low",0.977
same,normalized growth,"strain NNK1, active compounds read low",0.97
same,normalized growth,"strain TSCII, active compounds read low",0.995
O=C1c2ccccc2C(=O)C1c1ccc(Br)cc1,normalized growth,[1],0.851 (active)
same,normalized growth,[2],0.816 (active)
same,normalized growth,[3],0.888
same,normalized growth,[4],0.823 (active)
same,normalized growth,[5],0.717 (active)
same,normalized growth,[6],0.818 (active)
same,normalized growth,[7],0.853 (active)
same,normalized growth,[8],0.712 (active)
